For 88 molecules, inhibition results are on record in PubChem BioAssay AID1852 (Sanford-Burnham Center for Chemical Genomics, 2009).

In general, inhibition refers to the change of the read-out against control, counted positive when it falls.

In all, about 2,500 compounds went through this assay and about 1,100 (44%) were called active. So high a share suggests a set chosen from earlier hits. The list shows a part of the results. Unmarked numbers belong to inactive results.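 Rule for the calls: active = inhibition above 50% at 4 µM in the single-point screen; inactive = inhibition of 50% or less.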

This experiment is described as follows: TNF-a-driven NF-kB reporter inhibitors, primary screen, selectivity assay for NOD1/NOD2 signaling inhibitor project, cell-based, HEK293T NF-kB-Luc, luminescence (AID 1852). Particulars: TNF-a induced, 14 h, at 4 µM, active compounds read high.
`Oc1c(N=NC(=S)Nc2ccccc2F)c2ccccc2n1Cc1ccccc1F`: the inhibition is 7.6%.
The same measure for `COC(=O)/C=C\C(=O)Nc1cccc([N+](=O)[O-])c1`: 28.4%; for `C=C(C(=O)c1ccccc1)C(C)CC(=O)c1ccccc1` (stereo not drawn): -8.9%; for `COc1cc(C(=O)N/N=C(\c2ccccc2)c2ccccn2)cc(OC)c1OC`: 64% (active).
To `Cn1c(=NC(=O)CCl)sc2ccccc21` belongs 37.1%; to `Cc1ccc(N=c2c([N+](=O)[O-])nn(-c3ccc4c(c3)OCCO4)n2O)cc1F`, 0.1%; to `CC[n+]1c(/C=C2\Sc3ccccc3N2C)ccc2cccc(C)c21`, 70.3% (active).
To `Cc1ccc(S(=O)Cc2ccc(C(=O)N3CCN(C4CCCCC4)CC3)o2)cc1` (stereo not drawn) belongs -23.1%; to `Clc1c(Cl)c(Cl)c2n[nH]nc2c1Cl`, 26.8%.
For the molecule `CC1=Nc2ccccc2/C1=C/c1sc(=N)n(-c2nccs2)c1O`, the inhibition was 99.2% (active).
To `CC(C)(C)CC(=O)Nc1ccc(S(=O)(=O)N2CCCC2)cc1` belongs 15.8%.
On to `O=C(O)CCCN1C(=O)/C(=C\C(Cl)=C\c2ccccc2)SC1=S`, for which the inhibition was 77.9% (active).
To `N#CC1=C(SCC(=O)NC23CC4CC(CC(C4)C2)C3)NC(=O)C(C#N)C12CCCCC2` (stereo not drawn) belongs 66.1% (active).
To `Cc1ccc(NC(=O)CSc2nc(C)c(Cc3ccccc3)c(=O)[nH]2)cc1` belongs 20%.
Consider `CCCCCCCC[n+]1cccc2c3ccccc3ccc21`, for which the inhibition was 83.6% (active).
As to `Cc1ccc(S(=O)(=O)c2cc3ccccc3oc2=O)cc1`, the inhibition is 29.7%.
To `CCCCCCc1cc2cc(C(=O)OCC)c(=O)oc2cc1O` belongs 9.4%; to `N#CC1=C(N)N2C(=C(C#N)C1c1cccc(Br)c1)Nc1ccccc12` (stereo not drawn), 89.3% (active).
To `O=C(CCCN1C(=O)/C(=C/c2ccccc2Cl)SC1=S)NNC(=O)c1ccncc1` belongs 87% (active); to `CCN1/C(=C/c2ccc3cc(C)ccc3[n+]2CC)Sc2ccccc21`, 76.1% (active).
To `CN(c1ccccc1)S(=O)(=O)c1cc(C(=O)Nc2nc3ccccc3[nH]2)ccc1Cl` belongs 31.3%; to `O=C(N/N=C(\c1ccccc1)c1cccnc1)c1cccc(F)c1`, 102% (active); to `Cc1ccc(S(=O)(=O)n2c(N)nc3ccccc32)cc1`, -1.7%.
For the molecule `CC1CCc2nc(N)c(C#N)c(-c3cccnc3)c2C1` (stereo not drawn), the inhibition is 85.3% (active).
The same measure for `Cc1ccc(NS(=O)(=O)c2ccc(-n3cccn3)cc2)c(C)c1`: 40.7%; for `S=c1[nH]nc(C2CCCCC2)n1/N=C/c1ccncc1`: 82.9% (active).
The same measure for `C[C@@H](C(=O)NCCc1ccccc1)N1C(=O)N2CCc3c([nH]c4ccccc34)[C@@]2(C)C1=O`: 38.1%; for `O=C(c1ccc(S(=O)(=O)c2ccc(F)cc2)c([N+](=O)[O-])c1)N1CCCCCC1`: 27.8%.
To `COc1cc(Nc2c3ccccc3nc3ccccc23)cc(OC)c1OC` belongs -0.2%.
As to `NC(=S)n1[nH]c(-c2ccc([N+](=O)[O-])cc2)c(N=Nc2cccc([N+](=O)[O-])c2)c1=O`, the inhibition was 86.6% (active).
The same measure for `COc1ccccc1C(=O)NCc1ccc(-c2nc3ccccc3s2)cc1`: 14.3%; for `COc1ccc2cc3c(N)nn(C(=O)c4cccc([N+](=O)[O-])c4)c3nc2c1`: 65.4% (active); for `Cc1cccc(CS(=O)(=O)c2ncc(Cl)c(C(=O)Nc3c(C)cccc3C)n2)c1`: 46.2%.
To `Cc1c(O)ccc(/C=N/Nc2nc(-c3cccnc3)nc3ccccc23)c1O` belongs -60%; to `O=C(O)CSc1cc(NS(=O)(=O)c2ccc(Cl)cc2)c2ccccc2c1O`, 93.9% (active); to `CC1CC(C)CN(C(=O)CSc2nc(Cc3cccs3)nc3ccccc23)C1` (stereo not drawn), -34.3%.
The same measure for `COc1ccc(CCNS(=O)(=O)c2ccc(Br)s2)cc1`: 35%.
Turning to `CCc1cccc(NS(=O)(=O)c2csc(C(N)=O)c2)c1`, the inhibition was 23.5%.
`NC(=O)c1sc2nc3c(c(-c4ccccc4)c2c1N)CCC3`: the inhibition is 96.6% (active).
Turning to `CCS(=O)(=O)c1nnnn1-c1ccccc1S(C)(=O)=O`, the inhibition was 43.2%.
Take `CCS(=O)(=O)c1ccc2oc(SCC(=O)NC3CCCC(C)C3C)nc2c1` (stereo not drawn): the inhibition was 15.3%.
The same measure for `Cc1cccc(CSc2cccc3cccnc23)c1`: 104% (active).
The same measure for `S=C(NNc1ccnc2cc(Cl)ccc12)Nc1ccccc1Cl`: 64.6% (active); for `COc1cc(CNc2ccc3[nH]c(=O)[nH]c3c2)ccc1OCc1ccccc1C`: 37.1%; for `O=C(O)COc1ccc(-c2nccc(-c3ccccn3)n2)cc1`: 43.3%.
To `CCCc1cc(=O)n2[nH]cc(-c3ccc(Cl)cc3)c2n1` belongs 101% (active).
In the case of `O=C(Nc1cccc(-c2ccc(N3CCCCC3)nn2)c1)C(F)(F)F`, the inhibition was -90.7%.
Take `COc1ccc(C(=O)/C(C#N)=N/Nc2cccc([N+](=O)[O-])c2)cc1`: the inhibition was 87.9% (active).
The same measure for `COc1cc2c(cc1OC)C(c1ccc(-c3cc(Cl)ccc3Cl)o1)=NCC2`: 26.5%; for `Cc1ccc(Cl)cc1N1CCN(C(=O)c2cc3c(=O)[nH]c4ccccc4c3n2C)CC1`: 89.7% (active); for `CCS(=O)(=O)C1=NN2C(=N)/C(=C\c3ccc(OCCOc4cccc(OC)c4)c(OC)c3)C(=O)N=C2S1`: -32.8%.
To `O=C1CCSc2ccc(Cl)cc2N1Cc1cccc(Cl)c1` belongs 17.4%; to `CC(=O)N(Cc1ccc(F)cc1)C1=C(NCc2ccccc2)C(=O)c2ccccc2C1=O`, 91.2% (active); to `COc1ccc(NC(=O)/C(Cl)=C(/Cl)S(=O)Cc2ccc(Cl)cc2)cn1` (stereo not drawn), 89% (active).
To `Cc1sc2ncnc(Sc3nnnn3-c3ccc(Cl)cc3)c2c1C` belongs 87% (active); to `Cc1cc(C(=O)CSc2nnc(-c3cccs3)o2)c(C)n1-c1ccccc1`, 53.4% (active); to `C/C(=N\NC(=O)c1ccc(-c2ccccc2)cc1)C1C(=O)c2ccccc2C1=O`, 93.6% (active).
With `COC(=O)c1ccccc1NC1=C/C(=N\S(=O)(=O)c2ccc(C(=O)O)cc2)c2ccccc2C1=O`, the inhibition was 106% (active).
To `CCc1cc(C(=O)NC2CCCN(Cc3ccccc3F)C2)n(C)n1` (stereo not drawn) belongs 57.5% (active).
To `O=C(N/N=C/c1cccs1)c1n[nH]c2c1CCCC2` belongs 1.7%.
To `CC(C)(C)c1ccc(C(=O)O/N=C(\N)c2ccccn2)cc1` belongs 22.5%.
In the case of `O=C(Nc1ccc(S(=O)(=O)N2CCCC2)cc1)c1ccc(Br)o1`, the inhibition is 6%.
To `COc1cc(C(=O)Nc2sc3c(c2C(=O)NCc2ccco2)CCCC3)cc(OC)c1OC` belongs -39.2%; to `CCOC(=O)c1c(C)nc2sc3c(=O)n(-c4ccc(C(C)=O)cc4)nnc3c2c1-c1ccc(OC)cc1`, 5.1%.
The same measure for `Cc1cc(C(=O)Nc2ccccc2C(=O)O)ccc1NC(=O)COc1ccccc1Cl`: -11.7%; for `CCOc1ccc(CCNC(=O)c2ccc3c(=O)[nH]c4c(C(=O)NC(C)C)sc(=S)n4c3c2)cc1`: 50.9% (active).
To `COc1ccc(/C=C/c2cc(-c3ccc(C)cc3)o[n+]2C)cc1` belongs 30.9%; to `COc1ccc(C)cc1S(=O)(=O)N(CC(=O)Nc1cccc([N+](=O)[O-])c1)c1ccc(C)cc1`, 16.5%; to `CCCCn1c(SCC(=O)Nc2nnc(CC)s2)nc2c1c(=O)n(C)c(=O)n2C`, 51.6% (active).
`CC(=O)Nc1nc(C)c(-c2csc(Nc3ccc(O)cc3)n2)s1`: the inhibition is 58.5% (active).
To `Cc1ccc(NC(=O)c2cc3c(s2)CCCC3)cc1S(=O)(=O)Nc1ccccc1Cl` belongs 69.1% (active); to `CC(=O)O[C@]1(C(C)=O)CC[C@H]2[C@@H]3C=CC4=CC(=O)C=C[C@]4(C)[C@H]3CC[C@@]21C`, 32.7%; to `COc1cccc(N=Nc2ccc3cccnc3c2O)c1`, 54.2% (active).
To `COc1ccc(-c2cc(C(=O)NCCCN3CCOCC3)on2)cc1OC` belongs 6%; to `COc1ccc(CCNC(=O)C(C)n2nc(C)c3c(C)n(-c4ccc(C)cc4)nc3c2=O)c(OC)c1` (stereo not drawn), 56.1% (active); to `O=[N+]([O-])c1ccc2ncnc(N3CCN(Cc4ccc5c(c4)OCO5)CC3)c2c1`, 97.2% (active).
To `COc1ccccc1N1CCN(C(=O)c2sc3ncnc(N4CCN(c5ccccn5)CC4)c3c2C)CC1` belongs -30.1%.
For `O=C(CCl)c1cc2c3c(c1)CC(=O)N3CCC2`, the inhibition is 90.7% (active).
To `CC(CN1CCOCC1)OC(=O)Cc1ccc(Cl)cc1` (stereo not drawn) belongs 12.4%.
To `O=C1CCC2S/C(=C/Nc3ccc(C(F)(F)F)cc3)C(=O)N12` (stereo not drawn) belongs 95.8% (active); to `Cc1sc2ncnc(N3CCN(S(=O)(=O)c4ccc(F)cc4)CC3)c2c1C`, 15%; to `COc1ccc(C(C)=O)cc1COC(=O)c1cc2ccccc2cc1O`, 12.5%.
To `Cc1c(C(=O)Nc2nonc2-c2ccc(F)cc2)oc2ccc(F)cc12` belongs 77.4% (active).
On to `O=C(Nc1ccc(N2CCN(C(=O)c3ccccc3)CC2)c(Cl)c1)c1ccc(Br)o1`, for which the inhibition is 67.5% (active).
To `O=C1OCCC1Sc1nnc(-c2ccc(Cl)cc2Cl)o1` (stereo not drawn) belongs 35.1%.
The same measure for `COc1ccc(-c2[nH]ncc2-c2ccc3c(c2)OCCO3)c(O)c1`: 102% (active); for `O=C(Nc1ccc(Br)cc1)c1ccc(F)c(S(=O)(=O)N2CCN(c3ccccn3)CC2)c1`: 36.8%; for `O=C(Nc1sc2c(c1C(=O)O)CCCC2)c1ccc(F)cc1`: -13.9%.
